High-throughput results as filed in PubChem BioAssay.
D1 antagonist = Antagonist of Human D 1 Dopamine Receptor: qHTS; D(1A) dopamine receptor (Homo sapiens), P21728; HEK293 TREx D1 cells, calcium flux, dopamine EC80; stronger effect = lower value; activity change, negative = inhibition, % at 10 µM; hit rate 3.2% among 360,000; in the data active = activity change below about -30%; note: % is set by controls: 0 for no effect and ±100 for the full control effect
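Using tetracycline-induced force-coupled D1 Hek293 cells and a calcium dye, signals were followed for 180 s after compound, then for 180 s after EC80 dopamine, to detect inhibitors.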
D1 agonist = Allosteric Agonists of the Human D1 Dopamine Receptor: qHTS. D(1A) dopamine receptor (Homo sapiens), P21728. HEK293 T-REx D1 cells, calcium flux, agonist mode. activation, % at 2 µM. hit rate 1% among 360,000; note: 0% is about no effect
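Agonism was scored from calcium flux recorded over 180 s (1 read/s) after pintool compound addition, following a 10-cycle baseline. Cells were inducible force-coupled HEK293 TREx D1, plated overnight at 30 C and loaded with no-wash calcium dye.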
TRHR enhancer = qHTS for Small Molecule Agonists and Allosteric Enhancers of Human TRH Receptor: Primary Screen for Enhancers; AID 493056, 2011; enhancement, % at 2 µM; TRHR cells, fluo-8 calcium fluorescence, EC20 TRH enhancement; hit rate 0.66% among 360,000; in the data active = enhancement above about 30%; note: 0% is about no effect
Target sequence (P34981 whole entry, looked up): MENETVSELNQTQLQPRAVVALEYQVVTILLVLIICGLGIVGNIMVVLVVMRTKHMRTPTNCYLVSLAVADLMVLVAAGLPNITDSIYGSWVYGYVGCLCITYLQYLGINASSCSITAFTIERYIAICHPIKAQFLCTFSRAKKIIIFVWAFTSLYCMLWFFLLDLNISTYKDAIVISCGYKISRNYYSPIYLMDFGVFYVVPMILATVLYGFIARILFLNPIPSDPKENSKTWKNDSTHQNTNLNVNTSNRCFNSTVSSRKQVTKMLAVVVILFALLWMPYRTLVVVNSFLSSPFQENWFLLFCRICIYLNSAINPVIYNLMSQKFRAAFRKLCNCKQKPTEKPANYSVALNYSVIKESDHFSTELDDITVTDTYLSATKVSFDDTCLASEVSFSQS
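TRHR-expressing cells loaded with fluo-8 calcium dye were read kinetically (ex 480/em 530) during compound addition, then stimulated with an EC20 of TRH (10 nM final). Enhancement of the Gq-mediated intracellular calcium response was scored.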
TRHR agonist = qHTS for Small Molecule Agonists and Allosteric Enhancers of Human TRH Receptor: Primary Screen for Agonists. TRHR cells, calcium flux fluo-8, FDSS agonist mode. activation, % at 2 µM. hit rate 0.18% among 360,000. AID 493084, 2011; note: 0% is about no effect
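Steps: seed TRHR cells overnight; add fluo-8 no-wash Ca dye, RT 30 min–1.5 h; record 10 s baseline; pin-transfer compounds; monitor fluorescence 1 cycle/s for the agonist window. Calcium increases flag candidate agonists.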
D1 PAM = Potentiators of Human D1 Dopamine Receptor: qHTS | potentiation, % at 10 µM | AID 504651, 2011 | D(1A) dopamine receptor (Homo sapiens), P21728 | hit rate 0.036% among 360,000 | HEK293 TREx D1 cells, calcium flux, dopamine EC20 potentiation; in the data active = potentiation above about 30%; note: 0% is about no effect
Numbers without * were called inactive. Shown are actives, neighbours in structure and some others; about 4.7% of the full set was active somewhere. Cut-off read from the data, not from the text of the source, unless noted: active = activation above about 30%; inactive = the rest.

What do the screens show for `Cc1ccc(C=Nc2cccnc2N)cc1`?
D1 antagonist: 7; D1 agonist: 90*; TRHR enhancer: -2; TRHR agonist: 13; D1 PAM: 13

Results for Cc1ccccc1N=Nc1c(N)n[nH]c1N ?
D1 antagonist: -14; D1 agonist: 1; TRHR enhancer: 5; TRHR agonist: 1; D1 PAM: 4

What do the screens show for `O=C1CC(c2cccc(O)c2)Oc2ccccc21` (stereo not drawn)?
D1 antagonist: -32*; D1 agonist: 3; TRHR enhancer: 3; TRHR agonist: 0; D1 PAM: -6

What do the screens show for `CSCCC(NC(=O)c1ccco1)C(=O)OC(C)C(=O)NC(=O)NC1CCCCC1` (stereo not drawn)?
D1 antagonist: 3; D1 agonist: 1; TRHR enhancer: -2; TRHR agonist: 52*; D1 PAM: -4

What do the screens show for `CN(CC/C=C1/c2ccccc2CSc2ccccc21)CCCO`?
D1 antagonist: -30; D1 agonist: 31*; TRHR enhancer: -5; TRHR agonist: 3; D1 PAM: -8

Results for Clc1ccc2c(N/N=C/c3ccc(Br)cc3)ccnc2c1 ?
D1 antagonist: -43*; D1 agonist: 8; TRHR enhancer: 13; TRHR agonist: -1; D1 PAM: -7

Results for Cc1ccccc1-c1nnc(-c2ccc(Cl)cc2)o1 ?
D1 antagonist: 1; D1 agonist: 10; TRHR enhancer: 8; TRHR agonist: 0; D1 PAM: 5

Results for COc1cccc(CNC(=O)CCn2cccn2)c1 ?
D1 antagonist: -6; D1 agonist: 1; TRHR enhancer: 12; TRHR agonist: 0; D1 PAM: 3

What do the screens show for `CN(C)c1ccc(C(=O)Nc2c(C(=O)NC(C)(C)C)oc3ccccc23)cc1`?
D1 antagonist: 9; D1 agonist: 1; TRHR enhancer: -3; TRHR agonist: 0; D1 PAM: -3

Results for O=C(Nc1ccc(S(=O)(=O)N2CCN(Cc3ccccc3)CC2)cc1)c1cnccn1 ?
D1 antagonist: -36*; D1 agonist: 13; TRHR enhancer: -9; TRHR agonist: 0; D1 PAM: -3

How did CCOC(=O)CN1C(=O)S/C(=C/c2ccc3c(c2)n(C)c(=O)n3C)C1=O do in these assays?
D1 antagonist: 6; D1 agonist: 1; TRHR enhancer: -3; TRHR agonist: 0; D1 PAM: 1

What do the screens show for `Cc1ccc(S(=O)(=O)N(Cc2nc(-c3cccc(C)c3)no2)C2CCCCC2)cc1`?
D1 antagonist: 6; D1 agonist: 9; TRHR enhancer: 4; TRHR agonist: 2; D1 PAM: -2

Results for COc1cc(C(=O)NNC(=S)NC(=O)c2ccccc2C)cc(OC)c1OC ?
D1 antagonist: 19; D1 agonist: 47*; TRHR enhancer: 4; TRHR agonist: 6; D1 PAM: -8

What do the screens show for `CN=C1N[C@H](c2ccccc2)N(c2ccccc2)S1`?
D1 antagonist: 10; D1 agonist: 1; TRHR enhancer: 0; TRHR agonist: 3; D1 PAM: -4

What do the screens show for `Cc1cc(C)n(-c2nc3nonc3nc2Nc2cccc(C)c2C)n1`?
D1 antagonist: -32*; D1 agonist: 2; TRHR enhancer: 9; TRHR agonist: 0; D1 PAM: -1

What do the screens show for `COc1ccc(NC(=O)C2Cc3ccccc3CN2S(=O)(=O)c2ccccc2)cc1OC` (stereo not drawn)?
D1 antagonist: -59*; D1 agonist: 1; TRHR enhancer: -3; TRHR agonist: -1; D1 PAM: 0

What do the screens show for `Cc1c(NC(=O)c2cc(-n3cnnc3)ccc2Cl)cccc1-c1nc2ccccc2s1`?
D1 antagonist: -39*; D1 agonist: 1; TRHR enhancer: 5; TRHR agonist: 0; D1 PAM: -3

How did CN(C)c1ccc(/C=C(\C#N)C(=O)c2ccccc2)cc1 do in these assays?
D1 antagonist: -39*; D1 agonist: 401*; TRHR enhancer: 29; TRHR agonist: 138*; D1 PAM: 22

What do the screens show for `Cc1onc(-c2ccccc2)c1C(=O)NNC(=O)c1ccccc1`?
D1 antagonist: 4; D1 agonist: 1; TRHR enhancer: -1; TRHR agonist: 0; D1 PAM: -6

Results for CC12CCC(=O)N1C(C(=O)N1CCN(c3ccccc3)CC1)CS2 (stereo not drawn) ?
D1 antagonist: -16; D1 agonist: 3; TRHR enhancer: -11; TRHR agonist: 0; D1 PAM: -1

Results for Cc1ccc(C)c(Cn2c(=O)n(C(C)C)c(=O)c3oc4ccccc4c32)c1 ?
D1 antagonist: -80*; D1 agonist: 0; TRHR enhancer: 12; TRHR agonist: 1; D1 PAM: -2

What do the screens show for `CCOC(=O)c1[nH]c2ccc(C)cc2c1NC(=O)CN1CCCCC1`?
D1 antagonist: -10; D1 agonist: -1; TRHR enhancer: -4; TRHR agonist: 0; D1 PAM: 0

How did Cn1c(=O)n(CC(=O)NCC2CCCO2)c(=O)c2c3c(sc21)COC(C)(C)C3 (stereo not drawn) do in these assays?
D1 antagonist: -30*; D1 agonist: 1; TRHR enhancer: -5; TRHR agonist: 0; D1 PAM: -1

Results for O=C(c1ccc2c(c1)N(Cc1ccc(F)cc1)C(=O)c1ccccc1S2(=O)=O)N1CCCC1 ?
D1 antagonist: -2; D1 agonist: 0; TRHR enhancer: -7; TRHR agonist: 0; D1 PAM: -1

Results for CCOC(=O)Cc1csc(NC(=O)c2sc3nc4c(C)cc(C)cc4cc3c2N)n1 ?
D1 antagonist: 2; D1 agonist: 85*; TRHR enhancer: 21; TRHR agonist: 38*; D1 PAM: -3

What do the screens show for `Cn1ccc(C(=O)Oc2ccc(C(=O)Nc3ccc(F)cc3F)cc2)n1`?
D1 antagonist: -44*; D1 agonist: 12; TRHR enhancer: -4; TRHR agonist: 1; D1 PAM: -3

What do the screens show for `CSc1cccc(NC(=O)c2ccc3c(c2)CCCN3S(C)(=O)=O)c1`?
D1 antagonist: -2; D1 agonist: -1; TRHR enhancer: 1; TRHR agonist: -2; D1 PAM: 4

How did Cc1nn(C)c(C)c1S(=O)(=O)N1CCCC(C(=O)N2CCN(c3ccc(Cl)cc3)CC2)C1 (stereo not drawn) do in these assays?
D1 antagonist: -7; D1 agonist: 0; TRHR enhancer: 8; TRHR agonist: 0; D1 PAM: 2

What do the screens show for `CCc1ccc(-n2c(=O)c3cccnc3n2CC(=O)NCc2ccc(F)cc2)cc1`?
D1 antagonist: -36*; D1 agonist: 7; TRHR enhancer: -9; TRHR agonist: 1; D1 PAM: -6
